Reference: PubChem BioAssay (EPA / NIEHS)
Results filed as inconclusive are left out. Active and inactive are the calls of the source. The calls were made as follows: active = hit-call score of the fitted dose curve at least 0.9, where 1 is the maximum; inconclusive = response in the unintended direction; inactive = score below 0.9.

Assays:
[1] = biological target: Estrogen receptor (Homo sapiens) (UniProt P03372); assay: OT_ER_ERaERa_1440: Odyssey Thera (OT) 24-hour HEK293T Protein-Complementation Assay for Estrogen Receptor-alpha/-alpha Homodimer (AID 2283349);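 also: hits raise fluorescence above DMSO for agonists and antagonists alike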
In short: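 Protein-fragment complementation between two human ERα ligand-binding domains (aa 310-547) in stably transfected HEK293T cells was monitored after 24 h treatment, using fluorescence intensity relative to vehicle controls.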

[2] = biological target: Estrogen receptor (Homo sapiens) (UniProt P03372); assay: OT_ER_ERaERa_0480: Odyssey Thera (OT) 8-hour HEK293T Protein-Complementation Assay for Estrogen Receptor-alpha/-alpha Homodimer (AID 2283351);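 also: rise in fluorescence from reassembled reporter fragments on ERα LBD homodimer in nucleus or whole cell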
In short: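 Binding reporter in which dimerisation of ERα LBD (aa 310-547) fusions reconstitutes a fluorescent reporter in HEK293T cells. Compounds incubated 8 h; mean fluorescence intensity increase versus DMSO scored.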

[3] = biological target: T1, Estrogen receptor (Homo sapiens) + Estrogen receptor beta (Homo sapiens) (UniProt P03372+Q92731); assay: OT_ER_ERaERb_0480: Odyssey Thera (OT) 8-hour HEK293T Protein-Complementation Assay for Estrogen Receptor-alpha/-beta Heterodimer (AID 2283352)
In short: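 Compound added to HEK293T cells carrying split-reporter-tagged ER-alpha and ER-beta LBDs, incubated 8 hours, then imaged by laser scanning cytometer. Signal rise in nucleus, or nucleus and cytoplasm, over vehicle was fitted in the positive direction.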

[4] = biological target: T1, Estrogen receptor (Homo sapiens) + Estrogen receptor beta (Homo sapiens); assay: OT_ER_ERaERb_1440: Odyssey Thera (OT) 24-hour HEK293T Protein-Complementation Assay for Estrogen Receptor-alpha/-beta Homodimer (AID 2283356);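 also: heteromer of ER alpha and ER beta binding domains; hits raise reporter fluorescence and both agonists and antagonists give an increase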
In short: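 Stable HEK293T PCA line, ERα LBD 310-547 + ERβ LBD 263-489 fused to reporter fragments; 24 h treatment; fluorescence read by laser scanning cytometry; positive fitting direction relative to DMSO.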

[5] = biological target: Estrogen receptor beta (Homo sapiens) (UniProt Q92731); assay: OT_ER_ERbERb_0480: Odyssey Thera (OT) 8-hour HEK293T Protein-Complementation Assay for Estrogen Receptor-beta/-beta Homodimer (AID 2283357);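 also: active means signal gain over DMSO baseline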
In short: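 Cells (HEK293T, stable ER-beta LBD PCA pair) are treated 8 hours, fixed and Draq5-stained; signal is fluorescence intensity increase relative to vehicle, fitted in the gain direction.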

[6] = biological target: bovine Estrogen Receptor (ER), ESR1 (gene 407238) (UniProt P49884); assay: NVS_NR_bER: NovaScreen (NVS) Nuclear Receptor Binding Assay for bovine Estrogen Receptor (ER) (AID 2283345);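 also: actives lower the bound radioligand count which means they displace the ER ligand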
In short: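 Bovine uterine membranes; tritiated or iodinated radioligand; competitive displacement; 18 h; scintillation read; DMSO negative control; 25 uM duplicates, then concentration series for actives.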

[7] = biological target: Androgen Receptor/SRC-1 Co-activator, AR (gene 367) (UniProt P10275); assay: OT_AR_ARSRC1_0960: Odyssey Thera (OT) 16-hour HEK293T Protein-Complementation Assay for Androgen Receptor/SRC-1 Co-activator (AID 2283353);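 also: actives raise the signal above DMSO so potency reflects increased AR and SRC-1 complex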
In short: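 Interaction of AR with SRC-1 was followed by YFP fragment complementation in HEK293T cells after 16 h of dosing. Gain of nuclear-over-cytoplasmic 488 nm fluorescence against DMSO controls defined activity.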

[8] = biological target: Androgen Receptor/SRC-1 Co-activator, AR (gene 367) (UniProt P10275); assay: OT_AR_ARSRC1_0480: Odyssey Thera (OT) 8-hour HEK293T Protein-Complementation Assay for Androgen Receptor/SRC-1 Co-activator (AID 2283354);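 also: hits raise the complementation signal above DMSO so AC50 marks enhancers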
In short: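 Measures AR/SRC-1 binding by Venus YFP fragment complementation in HEK293T stable lines at 8 h post-dose. Imaging quantifies the 488nm nucleus/cytoplasm ratio in ≥400 cells; DMSO defines baseline.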

[9] = biological target: human Peripheral-type Benzodiazepine Receptor (PBR), TSPO (gene 706) (UniProt P30536); assay: NVS_MP_hPBR: NovaScreen (NVS) Membrane Protein Assay for human Peripheral-type Benzodiazepine Receptor (PBR) (AID 2283331);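 also: hits reduce radioligand binding relative to DMSO baseline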
In short: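 Scintillation counts of filter-bound radioligand served as read-out after 1 h chemical dosing of human colonic membrane preparations. Activity was scored as signal loss against DMSO; initial duplicates at 25 uM, confirmatory concentration series afterward.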

[10] = biological target: rat Peripheral-type Benzodiazepine Receptor (PBR), Tspo (gene 24230) (UniProt P16257); assay: NVS_MP_rPBR: NovaScreen (NVS) Membrane Protein Assay for rat Peripheral-type Benzodiazepine Receptor (PBR) (AID 2283335)
In short: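 Radioligand displacement, rat kidney membrane prep, 1 h exposure, filter-based scintillation read; DMSO baseline, loss-of-signal scored. Primary screen at 25 uM in duplicate, actives followed up in concentration series.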

[11] = biological target: rat Mineralocorticoid Receptor (MR), Nr3c2 (gene 25672) (UniProt P22199); assay: NVS_NR_rMR: NovaScreen (NVS) Nuclear Receptor Binding Assay for rat Mineralocorticoid Receptor (MR) (AID 2283355)
In short: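 Adrenalectomized rat brain supernatant was dosed with test chemical, then radioligand binding was measured by scintillation counting at 24 h. Initial testing ran in duplicate at 25 uM, followed by concentration series for actives.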

[12] = biological target: human Peroxisome Proliferator-activated Receptor alpha (PPARa), PPARA (gene 5465) (UniProt Q07869); assay: NVS_NR_hPPARa: NovaScreen (NVS) Nuclear Receptor Binding Assay for human Peroxisome Proliferator-activated Receptor alpha (PPARa) (AID 2283359);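 also: activity means loss of TR-FRET signal versus DMSO baseline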
In short: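 Chemicals were first screened in duplicate at 25 uM, and active ones were retested across concentration series. Binding was monitored by TR-FRET one hour after dosing, with decreased signal against DMSO counted as activity.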

Estrogen receptor beta (Homo sapiens), sequence (Q92731 whole entry, looked up, the tested form may be a part): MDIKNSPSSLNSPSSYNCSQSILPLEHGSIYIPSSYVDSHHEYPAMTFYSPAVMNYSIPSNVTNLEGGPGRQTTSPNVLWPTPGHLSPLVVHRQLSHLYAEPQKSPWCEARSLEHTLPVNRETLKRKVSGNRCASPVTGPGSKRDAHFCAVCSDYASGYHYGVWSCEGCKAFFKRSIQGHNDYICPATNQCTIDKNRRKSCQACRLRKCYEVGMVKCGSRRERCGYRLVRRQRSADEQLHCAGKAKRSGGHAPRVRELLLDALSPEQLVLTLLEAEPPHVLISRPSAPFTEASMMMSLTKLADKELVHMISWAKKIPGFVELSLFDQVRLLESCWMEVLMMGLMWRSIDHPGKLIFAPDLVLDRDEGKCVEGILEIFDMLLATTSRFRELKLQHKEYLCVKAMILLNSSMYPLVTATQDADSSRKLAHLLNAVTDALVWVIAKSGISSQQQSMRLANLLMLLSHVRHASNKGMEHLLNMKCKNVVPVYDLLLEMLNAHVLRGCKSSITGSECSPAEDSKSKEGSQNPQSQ
Androgen Receptor/SRC-1 Co-activator, AR (gene 367), sequence (P10275 whole entry, looked up, the tested form may be a part): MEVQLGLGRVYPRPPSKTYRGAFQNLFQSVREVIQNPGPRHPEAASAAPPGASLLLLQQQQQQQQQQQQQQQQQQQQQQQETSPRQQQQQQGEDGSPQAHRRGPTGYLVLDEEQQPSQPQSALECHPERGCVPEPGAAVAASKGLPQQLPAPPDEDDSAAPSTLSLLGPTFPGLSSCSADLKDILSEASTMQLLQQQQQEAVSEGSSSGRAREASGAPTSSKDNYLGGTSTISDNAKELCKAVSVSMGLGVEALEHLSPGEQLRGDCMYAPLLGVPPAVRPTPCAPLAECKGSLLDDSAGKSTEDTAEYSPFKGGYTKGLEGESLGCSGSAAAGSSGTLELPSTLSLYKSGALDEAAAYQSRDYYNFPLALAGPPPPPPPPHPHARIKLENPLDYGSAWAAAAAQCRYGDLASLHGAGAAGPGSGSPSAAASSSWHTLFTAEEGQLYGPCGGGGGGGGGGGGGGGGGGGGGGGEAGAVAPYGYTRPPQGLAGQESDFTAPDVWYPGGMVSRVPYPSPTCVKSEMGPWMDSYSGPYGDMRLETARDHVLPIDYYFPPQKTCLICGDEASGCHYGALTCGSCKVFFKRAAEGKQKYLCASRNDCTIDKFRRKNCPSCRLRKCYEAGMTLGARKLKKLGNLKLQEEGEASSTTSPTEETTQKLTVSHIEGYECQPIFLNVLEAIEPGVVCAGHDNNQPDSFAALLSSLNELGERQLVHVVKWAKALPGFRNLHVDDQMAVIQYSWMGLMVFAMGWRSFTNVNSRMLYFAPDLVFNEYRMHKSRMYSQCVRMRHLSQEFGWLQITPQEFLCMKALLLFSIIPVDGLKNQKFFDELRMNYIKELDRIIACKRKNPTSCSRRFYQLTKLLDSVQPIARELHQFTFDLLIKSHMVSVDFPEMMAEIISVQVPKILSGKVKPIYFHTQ
human Peroxisome Proliferator-activated Receptor alpha (PPARa), PPARA (gene 5465), sequence (Q07869 whole entry, looked up): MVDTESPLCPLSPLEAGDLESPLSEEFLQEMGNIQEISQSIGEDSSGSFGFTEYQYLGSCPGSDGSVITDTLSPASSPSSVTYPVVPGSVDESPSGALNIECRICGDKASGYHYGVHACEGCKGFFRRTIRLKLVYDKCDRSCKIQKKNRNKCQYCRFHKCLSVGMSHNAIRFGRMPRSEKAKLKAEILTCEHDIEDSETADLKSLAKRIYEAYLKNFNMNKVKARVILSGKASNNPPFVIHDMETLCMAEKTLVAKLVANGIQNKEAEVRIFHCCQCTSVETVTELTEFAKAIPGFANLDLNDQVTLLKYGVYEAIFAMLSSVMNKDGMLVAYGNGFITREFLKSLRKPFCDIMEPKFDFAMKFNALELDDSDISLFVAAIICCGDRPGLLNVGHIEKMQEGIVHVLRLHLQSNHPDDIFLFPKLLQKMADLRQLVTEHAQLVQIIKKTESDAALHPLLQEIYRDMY
T1 sequence (P03372 whole entry, looked up): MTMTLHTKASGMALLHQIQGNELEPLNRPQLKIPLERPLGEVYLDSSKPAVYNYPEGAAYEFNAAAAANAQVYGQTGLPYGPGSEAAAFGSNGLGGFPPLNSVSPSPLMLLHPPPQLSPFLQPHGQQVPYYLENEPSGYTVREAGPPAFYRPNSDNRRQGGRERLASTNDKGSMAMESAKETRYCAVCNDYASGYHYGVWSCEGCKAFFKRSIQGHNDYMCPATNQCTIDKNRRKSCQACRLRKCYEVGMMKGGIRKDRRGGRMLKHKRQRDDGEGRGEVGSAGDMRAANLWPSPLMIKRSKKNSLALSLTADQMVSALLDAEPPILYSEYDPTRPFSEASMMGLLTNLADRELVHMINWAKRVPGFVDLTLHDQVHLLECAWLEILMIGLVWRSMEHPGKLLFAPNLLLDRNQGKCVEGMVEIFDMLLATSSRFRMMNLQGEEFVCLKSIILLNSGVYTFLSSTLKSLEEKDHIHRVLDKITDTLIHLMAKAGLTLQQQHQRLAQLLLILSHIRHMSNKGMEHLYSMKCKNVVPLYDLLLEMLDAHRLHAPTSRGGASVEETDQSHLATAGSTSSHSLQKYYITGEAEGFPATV
T1 sequence (Q92731 whole entry, looked up): as the sequence (Q92731 whole entry, looked up, the tested form may be a part) above
Estrogen receptor (Homo sapiens), sequence (P03372 whole entry, looked up, the tested form may be a part): as the sequence (P03372 whole entry, looked up) above
bovine Estrogen Receptor (ER), ESR1 (gene 407238), sequence (P49884 whole entry, looked up): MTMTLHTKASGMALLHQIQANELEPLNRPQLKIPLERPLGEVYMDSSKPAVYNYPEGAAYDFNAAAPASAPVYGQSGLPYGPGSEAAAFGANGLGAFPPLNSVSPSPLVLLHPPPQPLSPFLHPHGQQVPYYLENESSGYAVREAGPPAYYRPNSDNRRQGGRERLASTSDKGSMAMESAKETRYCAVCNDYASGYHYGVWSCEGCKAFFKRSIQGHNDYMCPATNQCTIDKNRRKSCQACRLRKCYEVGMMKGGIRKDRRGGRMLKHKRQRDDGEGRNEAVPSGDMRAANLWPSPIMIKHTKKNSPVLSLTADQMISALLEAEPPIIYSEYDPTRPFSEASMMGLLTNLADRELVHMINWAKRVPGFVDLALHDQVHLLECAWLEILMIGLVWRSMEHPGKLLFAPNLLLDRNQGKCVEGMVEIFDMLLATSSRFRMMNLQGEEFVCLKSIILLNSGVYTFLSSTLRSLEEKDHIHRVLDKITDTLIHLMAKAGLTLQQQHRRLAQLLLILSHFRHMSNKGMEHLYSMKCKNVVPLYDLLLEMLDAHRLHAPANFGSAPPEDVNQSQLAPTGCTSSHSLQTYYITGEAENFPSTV
rat Peripheral-type Benzodiazepine Receptor (PBR), Tspo (gene 24230), sequence (P16257 whole entry, looked up): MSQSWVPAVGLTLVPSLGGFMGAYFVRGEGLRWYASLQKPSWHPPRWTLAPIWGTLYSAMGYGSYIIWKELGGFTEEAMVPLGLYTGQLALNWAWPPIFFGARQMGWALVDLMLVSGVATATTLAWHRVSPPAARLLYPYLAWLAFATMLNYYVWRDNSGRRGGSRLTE
rat Mineralocorticoid Receptor (MR), Nr3c2 (gene 25672), sequence (P22199 whole entry, looked up): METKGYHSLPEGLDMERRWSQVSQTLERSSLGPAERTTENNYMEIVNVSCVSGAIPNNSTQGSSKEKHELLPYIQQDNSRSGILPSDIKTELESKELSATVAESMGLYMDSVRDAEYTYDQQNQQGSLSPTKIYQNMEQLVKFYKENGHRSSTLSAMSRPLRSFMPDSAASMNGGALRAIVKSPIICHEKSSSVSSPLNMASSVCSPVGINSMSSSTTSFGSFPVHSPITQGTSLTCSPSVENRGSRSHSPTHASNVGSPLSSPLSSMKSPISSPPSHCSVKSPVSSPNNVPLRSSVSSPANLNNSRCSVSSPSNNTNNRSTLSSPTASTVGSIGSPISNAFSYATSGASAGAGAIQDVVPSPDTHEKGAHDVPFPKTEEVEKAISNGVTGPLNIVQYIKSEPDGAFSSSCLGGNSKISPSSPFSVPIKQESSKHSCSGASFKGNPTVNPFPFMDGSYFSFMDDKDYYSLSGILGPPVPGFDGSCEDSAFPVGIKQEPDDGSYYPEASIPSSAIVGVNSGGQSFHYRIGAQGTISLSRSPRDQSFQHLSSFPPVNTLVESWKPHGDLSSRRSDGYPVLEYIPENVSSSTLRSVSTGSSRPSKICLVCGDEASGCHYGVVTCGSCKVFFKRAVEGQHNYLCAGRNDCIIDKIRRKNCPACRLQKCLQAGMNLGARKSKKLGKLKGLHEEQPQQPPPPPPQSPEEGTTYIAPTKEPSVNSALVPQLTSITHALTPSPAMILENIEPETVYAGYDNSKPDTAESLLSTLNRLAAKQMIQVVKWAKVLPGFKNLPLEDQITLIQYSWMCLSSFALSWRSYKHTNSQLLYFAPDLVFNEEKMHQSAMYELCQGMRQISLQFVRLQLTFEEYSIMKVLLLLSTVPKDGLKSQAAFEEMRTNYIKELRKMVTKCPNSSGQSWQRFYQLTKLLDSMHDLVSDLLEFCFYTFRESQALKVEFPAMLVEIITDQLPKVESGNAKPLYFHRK
human Peripheral-type Benzodiazepine Receptor (PBR), TSPO (gene 706), sequence (P30536 whole entry, looked up): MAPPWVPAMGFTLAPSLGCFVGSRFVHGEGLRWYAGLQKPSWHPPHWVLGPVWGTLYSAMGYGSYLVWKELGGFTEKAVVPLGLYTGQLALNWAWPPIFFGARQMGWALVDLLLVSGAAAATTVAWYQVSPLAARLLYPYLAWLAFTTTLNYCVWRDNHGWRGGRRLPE

With `CC(C)(N)CO` the outcome [1] was “inactive”, the outcome [2] was “inactive” and the outcome [3] was “inactive”. The outcome [4] was “inactive” and the outcome [5] was “inactive”.

For `CC(=O)C=CC1=C(C)CCCC1(C)C`, the outcome [1] was “inactive” and the outcome [2] was “inactive”.

With `c1cc(C(c2ccc(OCC3CO3)cc2)c2ccc(OCC3CO3)cc2)ccc1OCC1CO1` (configuration not stated) the outcome [6] was “inactive”.

With `CCCCCCCCCC=O` the outcome [6] was “inactive”, the outcome [1] was “inactive” and the outcome [2] was “inactive”. For the same compound, the outcome [3] was “inactive” and the outcome [4] was “inactive”.

With `CNCCCC12CCC(c3ccccc31)c1ccccc12` the outcome [6] was “inactive”.

`CC1=CCC2C(C1)C2(C)C` (configuration not stated) was tested, and the outcome [6] was “inactive”.

`Cc1cc(C2(c3cc(C)c(O)cc3C)OS(=O)(=O)c3ccccc32)c(C)cc1O` was tested, and the AC50 [6] was 10.6 µM (active).

With `NC(=O)Nc1ccc(Cl)cc1` the outcome [6] was “inactive”, the outcome [1] was “inactive” and the outcome [2] was “inactive”. For the same compound, the outcome [3] was “inactive”, the outcome [4] was “inactive” and the outcome [5] was “inactive”.

With `CCC/C=C/C=O` the outcome [1] was “inactive”, the outcome [2] was “inactive” and the outcome [3] was “inactive”. For the same compound, the outcome [7] was “inactive”, the outcome [8] was “inactive” and the outcome [4] was “inactive”. For the same compound, the outcome [5] was “inactive”.

With `CCCCCCCCC=O` the outcome [6] was “inactive”, the outcome [1] was “inactive” and the outcome [2] was “inactive”. The outcome [3] was “inactive”, the outcome [4] was “inactive” and the outcome [5] was “inactive”.

With `Nc1cccc(S(=O)(=O)c2cccc(N)c2)c1` the outcome [6] was “inactive”.

With `CC(C)C(C)(C)C(C)(C)C(C)(C)S` the outcome [6] was “inactive”.

For `O=C(Oc1ccccc1)c1ccc(O)cc1`, the AC50 [9] was 9.99 µM (active), the AC50 [10] was 4.86 µM (active) and the AC50 [5] was 2.42 µM (active).

For `CCCCCCCCCCCCCCCCCC(=O)OCC(CC)CCCC` (configuration not stated), the outcome [10] was “inactive” and the outcome [5] was “inactive”.

For `NNc1nc(-c2ccc(N)cc2)cs1`, the outcome [6] was “inactive”.

With `O=Nc1ccc(Nc2ccccc2)cc1` the outcome [6] was “inactive”, the outcome [1] was “inactive” and the outcome [2] was “inactive”. For the same compound, the AC50 [7] was 14.2 µM (active), the AC50 [8] was 11 µM (active) and the outcome [4] was “inactive”.

With `CC(=O)[C@H]1CC[C@H]2[C@@H]3CC=C4C[C@@H](O)CC[C@]4(C)[C@H]3CC[C@]12C` the outcome [6] was “inactive”.

For `CCCc1c(OCCCOc2ccc(OCC(=O)O)cc2)ccc(C(C)=O)c1O`, the outcome [6] was “inactive”.

For `CC(C)=CCO`, the outcome [6] was “inactive”.

With `CCCCCC(CO)CCC` (configuration not stated) the outcome [5] was “inactive”.

For `CC(=O)O[C@]1(C(C)=O)CC[C@H]2[C@@H]3C[C@H](C)C4=CC(=O)CC[C@]4(C)[C@H]3CC[C@@]21C`, the AC50 [11] was 0.569 µM (active).

`CCCCOCCOCCOCCOCCO` was tested, and the outcome [1] was “inactive”, the outcome [3] was “inactive” and the outcome [4] was “inactive”. For the same compound, the outcome [5] was “inactive”.

In the case of `C=CC[N+](C)(C)CC=C`, the outcome [5] is reported as “inactive”.

`CC(C)=CCCC(C)=CCCC(C)=CCO` was tested, and the outcome [5] was “inactive”.

In the case of `OC1OC[C@@H](O)[C@H](O)[C@H]1O` (some centres not stated), the outcome [5] is reported as “inactive”.

With `C=CC(C)(O)CCC=C(C)CCC=C(C)C` (configuration not stated) the outcome [5] was “inactive”.

With `BrC1CCC(Br)C(Br)CCC(Br)C(Br)CCC1Br` (configuration not stated) the outcome [1] was “inactive”, the outcome [2] was “inactive” and the AC50 [7] was 19.6 µM (active). For the same compound, the outcome [8] was “inactive”, the AC50 [4] was 60.4 µM (active) and the outcome [5] was “inactive”.

`C=O` was tested, and the outcome [5] was “inactive”.

In the case of `O=C1c2ccccc2C(=O)N1SC1CCCCC1`, the outcome [1] is reported as “inactive”, the outcome [2] is reported as “inactive” and the outcome [3] is reported as “inactive”. The outcome [5] was “inactive”.

In the case of `c1ccc2[nH]ccc2c1`, the outcome [7] is reported as “inactive”, the outcome [8] is reported as “inactive” and the outcome [5] is reported as “inactive”.

With `COc1c(Cl)c(Cl)c(Cl)c(Cl)c1Cl` the AC50 [5] was 41.8 µM (active).

For `CCCCCCCCCCCCCOS(=O)(=O)O`, the outcome [7] was “inactive”, the outcome [8] was “inactive” and the outcome [5] was “inactive”. The AC50 [12] was 2.1 µM (active).

In the case of `CCCCCCCCCCCCCCCC(=O)OC[C@H](O)[C@H]1OC(=O)C(O)=C1O`, the outcome [1] is reported as “inactive”, the outcome [7] is reported as “inactive” and the outcome [8] is reported as “inactive”.

With `CC(C)=CCC[C@](C)(O)[C@@H]1CC=C(C)CC1` the outcome [5] was “inactive”.

`CC(C)CCCCCCCOC(=O)c1ccc(C(=O)OCCCCCCCC(C)C)c(C(=O)OCCCCCCCC(C)C)c1` was tested, and the outcome [5] was “inactive”.

For `O=C(O)CCCCCCCC(=O)O`, the outcome [5] was “inactive”.

For `Cc1ccc(S)cc1`, the outcome [1] was “inactive”, the outcome [2] was “inactive” and the outcome [3] was “inactive”. The outcome [4] was “inactive” and the outcome [5] was “inactive”.

For `CC1(C)C(=O)N(Br)C(=O)N1Cl`, the outcome [5] was “inactive”.

`CCC(=O)/C=C/C1C(C)=CCCC1(C)C` (configuration not stated) was tested, and the outcome [5] was “inactive”.

For `O=C[C@@H](O)[C@H](O)[C@H](O)CO`, the outcome [7] was “inactive” and the outcome [5] was “inactive”.

In the case of `CCCCCCCCCCN`, the outcome [5] is reported as “inactive”.

`CCCCCOC(=O)CCC` was tested, and the outcome [5] was “inactive” and the outcome [12] was “inactive”.

For `CCCCC[Si](OCC)(OCC)OCC`, the outcome [7] was “inactive”, the outcome [8] was “inactive” and the outcome [5] was “inactive”. For the same compound, the outcome [12] was “inactive”.

In the case of `CCN(CC)c1ccc(C(=C2C=CC(=[N+](CC)CC)C=C2)c2ccc(S(=O)(=O)O)cc2S(=O)(=O)[O-])cc1`, the outcome [7] is reported as “inactive”, the outcome [8] is reported as “inactive” and the outcome [5] is reported as “inactive”.

For `COc1ccc(O)cc1`, the outcome [7] was “inactive” and the outcome [5] was “inactive”.

`CCCCCCCCCCCCCCCC(=O)O` was tested, and the outcome [5] was “inactive” and the outcome [12] was “inactive”.

With `COc1cc(C(C)(C)C)c(O)c(C(C)(C)C)c1` the outcome [12] was “inactive”.

In the case of `Cc1ccc(C(C)C)cc1O`, the AC50 [5] is reported as 63.6 µM (active).

With `CCCCC(CC)COC(=O)/C=C\C(=O)OCC(CC)CCCC` (configuration not stated) the AC50 [7] was 75.5 µM (active) and the outcome [5] was “inactive”.

For `O=c1cc(-c2ccccc2)oc2cc(O)cc(O)c12`, the outcome [7] was “inactive”, the outcome [8] was “inactive” and the AC50 [5] was 7.09 µM (active).

In the case of `CCCCCCCCC`, the outcome [1] is reported as “inactive”, the outcome [2] is reported as “inactive” and the outcome [3] is reported as “inactive”. For the same compound, the outcome [4] was “inactive” and the outcome [5] was “inactive”.
